Calls of active or inactive are those of the source.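 The calls were made as follows: active = compounds whose dose series gives a full or clear partial fitted curve of increased nuclear translocation; inconclusive = weak partial curve or effect only at the top dose; inactive = no dose-dependent translocation response.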
Potency is read from the fitted curve at half-maximal effect.

Glucocorticoid receptor (Homo sapiens), sequence (P04150 whole entry, looked up): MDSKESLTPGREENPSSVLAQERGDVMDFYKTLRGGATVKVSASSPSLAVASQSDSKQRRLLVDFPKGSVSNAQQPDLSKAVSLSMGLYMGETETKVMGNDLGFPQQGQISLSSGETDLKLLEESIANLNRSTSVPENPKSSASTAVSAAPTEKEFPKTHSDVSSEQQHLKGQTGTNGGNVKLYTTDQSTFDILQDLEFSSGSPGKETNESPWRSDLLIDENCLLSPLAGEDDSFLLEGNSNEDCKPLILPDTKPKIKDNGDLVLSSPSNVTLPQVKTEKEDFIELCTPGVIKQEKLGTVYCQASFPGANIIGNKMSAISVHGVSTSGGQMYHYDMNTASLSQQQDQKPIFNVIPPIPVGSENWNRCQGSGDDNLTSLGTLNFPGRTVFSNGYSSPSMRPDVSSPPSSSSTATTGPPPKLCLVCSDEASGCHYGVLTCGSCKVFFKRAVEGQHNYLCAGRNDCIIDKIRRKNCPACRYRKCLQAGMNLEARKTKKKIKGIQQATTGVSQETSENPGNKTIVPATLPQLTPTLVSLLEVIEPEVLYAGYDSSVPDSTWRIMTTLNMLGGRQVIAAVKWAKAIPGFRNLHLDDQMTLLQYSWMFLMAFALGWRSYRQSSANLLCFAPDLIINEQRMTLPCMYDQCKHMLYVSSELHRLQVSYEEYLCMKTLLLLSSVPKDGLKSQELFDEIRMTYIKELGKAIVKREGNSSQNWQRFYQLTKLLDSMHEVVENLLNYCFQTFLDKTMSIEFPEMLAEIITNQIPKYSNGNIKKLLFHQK

The assay concerns the target Glucocorticoid receptor (Homo sapiens) (UniProt P04150). The assay can be described thus: GR-GFP Redistribution (AID 450). The settings on record: U2OS GR-GFP nuclear translocation, laser cytometry, 2 h. The source says:
NIH Molecular Libraries Screening Centers Network [MLSCN]
NIH Chemical Genomics Center [NCGC]
The glucocorticoid receptor (GR) Redistribution assay (BioImage) enables the visualization of GR cytoplasmic to nuclear translocation by the use of a GR-GFP fusion. GR is normally cytosolic, however ligands such as dexamethasone, cause nuclear translocation where the protein binds to response elements and interacts with various co-factors to modulate transcription. Because both functional agonists and antagonists can induce nuclear translocation, this assay can detect ligands regardless of their effects on gene expression. GR-GFP expressing U20S cells were used here. Dexamethasone was the positive control for translocation and data normalization. Detection of nuclear translocation was performed in 1536-well plates using the Acumen laser scanning plate cytometer (TTP LabTech). Validation of this assay and a detailed protocol have been described.
NCGC Assay Protocol Summary:
GR-GFP U2OS cells were maintained in DMEM with Glutamax and high glucose, 1% v/v penicillin-streptomycin, and 0.5 mg/mL Geneticin. For cell culture, 10% […] fetal bovine serum (FBS) was used (Invitrogen #26140-079). For cell plating 10% dextran, charcoal-stripped FBS (Hyclone SH30068.03) was used. U2OS cells were trypsin treated, suspended in medium, and passed through a 40 um basket filter. The cells were seeded at 600 cells/5 uL/well into clear-bottom black sided 1536-well plates and incubated for approximately 20 hrs, 37degC, 5%, CO2 in a tissue culture incubator. Twenty-three nL of compound was delivered by pin tool and the plates were incubated as above for 2 hrs. The compounds were tested as a 7-point titration ranging from 46 uM to 0.6 nM. The cells were fixed using the Kalypsys Washer/Dispenser station. The fixing protocol involved aspiration of the cell media, addition of 6 uL/well of PBS, aspiration of PBS, addition of 5uL/well of 100% methanol, aspiration of methanol, and addition of 3 uL/well PBS with 1.5 uM propidium iodide (PI). The plates were read by the Acumen Explorer using a 1 x 8 um scan of the whole well area. PI fluorescence triggered the collection of PI and GFP signals. A nuclei population was defined by a 10 to 100 um width and depth filter that eliminated small and large fluorescent particles. Two subpopulations of nuclei were then defined by peak intensity of GFP fluorescence to obtain translocated and untranslocated objects. The number of translocated objects was used for data normalization.
Keywords: NIH Roadmap, MLSCN, MLI, MLSMR, sOGT, qHTS, NCGC
For the compound `CC(=O)O[C@H]1CC[C@H]2[C@@H]3CCC4=C[C@@H](C5SCCS5)[C@H](OC(C)=O)C[C@]4(C)[C@H]3CC[C@@]12C`, the Potency was > 46 µM (inactive). The same measure for `Nc1ccc(S(=O)(=O)c2ccc(NCN3C(=O)NC(=O)C(=O)C3=O)cc2)cc1`: > 46 µM (inactive). The result for `O=C1N[C@@]2(CN3CCC2CC3)C(=O)N1CN(Cc1ccccc1)c1ccccc1` reads > 46 µM (inactive). The result for `O=[As](O)(O)c1ccc(N=Nc2ccc([As](=O)(O)O)cc2)cc1` reads > 46 µM (inactive); that for `C=C[C@@H]1CN2CC[C@H]1C[C@H]2[C@H](O)c1ccnc2ccccc12`, > 46 µM (inactive). For the compound `C[C@@H]1CC[C@@H]2N(C1)C[C@H]1[C@@](O)([C@H](O)C[C@]3(O)[C@H]4CC[C@H]5[C@]6(O)O[C@]4(C[C@]13O)[C@@]5(C)CC[C@@H]6O)[C@@]2(C)O`, the Potency was > 46 µM (inactive). `O=S(=O)(NCCO)c1cc[c]([Sb](=[O])([OH])[OH])cc1`: the Potency is > 46 µM (inactive). The same measure for `O=C(O)[C@@H](O)[C@@H](O)[C@@H]1[O][Sb][O][C@@H]1CO`: > 46 µM (inactive); for `N[C@@H](Cc1cc(Br)c(O)c(Br)c1)C(=O)O`: > 46 µM (inactive).

On to `N[C@H](Cn1cc(I)c(=O)[nH]c1=O)C(=O)O`, for which the Potency was > 46 µM (inactive). The result for `C[C@@H]1[C@H]2C=C[C@@H]1[C@@H](c1c3ccc(=O)c(O)c-3oc3c(O)c(O)ccc13)[C@@H]2C(=O)O` reads > 46 µM (inactive); that for `O=S(=O)(Nc1nccs1)c1ccc([As](=O)(O)O)cc1`, > 46 µM (inactive). The result for `C[C@H](CC(C#N)(c1ccccc1)c1ccccc1)N1CCCCC1` reads > 46 µM (inactive); that for `CC1=C2C(=O)[C@@H]3[C@@H](CC=C4C[C@@H](O)CC[C@@]43C)[C@H]2CC[C@@]12O[C@H]1C[C@H](C)CN[C@H]1[C@@H]2C`, > 46 µM (inactive). Take `CCN(CC)CCn1ncc2c(N)ncnc21`: the Potency is > 46 µM (inactive). The result for `O=C(O)[C@@H]1[C@H](C(=O)O)[C@]2(Cl)C(Cl)=C(Cl)[C@@]1(Cl)C2(Cl)Cl` reads > 46 µM (inactive); that for `C[C@@H](O)CN(CCN(C[C@@H](C)O)C[C@@H](C)O)C[C@@H](C)O.O=[N+]([O-])O.[Cu]`, > 46 µM (inactive); that for `O=C(O)C(=O)Cc1ccc2c(c1)OCO2`, > 46 µM (inactive). The result for `C[C@@](Br)(C(=O)O)[C@H](Br)C(=O)O` reads > 46 µM (inactive). The same measure for `C[C@H](Br)C(=O)N[C@H](CO)C(=O)O`: > 46 µM (inactive); for `Nc1ncnc2c1ncn2[C@@H]1O[C@@H](COP(=O)(O)CP(=O)(O)OP(=O)(O)O)[C@H](O)[C@@H]1O`: > 46 µM (inactive).

As to `CN(CCC(=O)O)C1=Nc2ccc(Cl)cc2C(c2ccccc2)=[N+]([O-])C1`, the Potency was > 46 µM (inactive). Turning to `NS(=O)(=O)c1ccc(-c2ccc([As](=O)(O)O)cc2)cc1`, the Potency is > 46 µM (inactive). The same measure for `O=C(O)c1cc(N=Nc2ccc([As](=O)(O)O)cc2)ccc1O`: > 46 µM (inactive); for `CSC([N-]/N=C/c1cccc(C)n1)=[S]=[Cu].CS[C@H]([S-])[N-]/N=C/c1cccc(C)n1`: > 46 µM (inactive). The same measure for `CN1CCN(c2ccc([N+](=O)[O-])c3[nH]o[n+](=O)c23)CC1`: > 46 µM (inactive). The result for `NNc1c(C(N)=O)c2c(N)ncnc2n1[C@@H]1O[C@H](CO)[C@@H](O)[C@@H]1O` reads > 46 µM (inactive); that for `COc1cc2ccccc2c2cc([N+](=O)[O-])oc12`, > 46 µM (inactive). For the compound `O=C(O)CSCC(=O)O`, the Potency was > 46 µM (inactive). The same measure for `CC1=NN(c2ccc(S(=O)(=O)O)cc2C)C(=[OH+])[C@H]1N=Nc1cc(S(=O)(=O)O)ccc1C(=O)O.O.[Cr]`: > 46 µM (inactive).

`C[C@@H]1[C@@H](C)N1C[C@H](O)Cn1ccnc1[N+](=O)[O-]` (stereo not given in full): the Potency is > 46 µM (inactive). The same measure for `CC[C@@](O)(C(=O)O)c1cc2n(c(=O)c1CO)Cc1cc3ccccc3nc1-2`: > 46 µM (inactive); for `O=P(O)(OP(=O)(O)c1ccccc1)c1ccccc1` (tested in a mixture with another compound): > 46 µM (inactive); for `CC[C@@H]1CN2CCc3cc(OC)c(OC)cc3[C@H]2C[C@@H]1C[C@@H]1NCCc2cc(O)c(OC)cc21`: > 20.6 µM (inactive). The result for `Cc1nc2ccccc2cc1C[N+]12CN3CN(CN(C3)C1)C2` reads > 46 µM (inactive); that for `NCCCN1CCN(c2ccccc2)CC1`, > 46 µM (inactive); that for `O=C(O)CS(=O)(=O)C(c1ccccc1)c1ccccc1`, > 46 µM (inactive).

Consider `CN1C[C@@H](CS(=O)(=O)N(C)C)C[C@H]2c3cccc4c3c(cn4C)C[C@@H]21`, for which the Potency is > 46 µM (inactive). The result for `O=C(O)CNC(=O)c1ccc([As](=O)(O)O)cc1` reads > 46 µM (inactive).

With `CN(C)CCCc1c[nH]c2ccccc12`, the Potency is > 46 µM (inactive).
